# This is a sample that favours compounds with a hit; in the whole collection about 0.31% have one here.
# TRPV1 agonist = HTS Assay for Compounds that Act as Agonists of the Vanilloid Receptor 1; Transient receptor potential cation channel subfamily V member 1 (Homo sapiens), Q8NER1; TRPV1-expressing cells, Fluo-8 calcium influx, agonist mode; activation, % at 8.33 µM; hit rate 0.19% among 320,000; in the data active = activation above about 80%; inconclusive = between about 30% and that limit; also: 0% is about no effect
# Target sequence (Q8NER1 whole entry, looked up): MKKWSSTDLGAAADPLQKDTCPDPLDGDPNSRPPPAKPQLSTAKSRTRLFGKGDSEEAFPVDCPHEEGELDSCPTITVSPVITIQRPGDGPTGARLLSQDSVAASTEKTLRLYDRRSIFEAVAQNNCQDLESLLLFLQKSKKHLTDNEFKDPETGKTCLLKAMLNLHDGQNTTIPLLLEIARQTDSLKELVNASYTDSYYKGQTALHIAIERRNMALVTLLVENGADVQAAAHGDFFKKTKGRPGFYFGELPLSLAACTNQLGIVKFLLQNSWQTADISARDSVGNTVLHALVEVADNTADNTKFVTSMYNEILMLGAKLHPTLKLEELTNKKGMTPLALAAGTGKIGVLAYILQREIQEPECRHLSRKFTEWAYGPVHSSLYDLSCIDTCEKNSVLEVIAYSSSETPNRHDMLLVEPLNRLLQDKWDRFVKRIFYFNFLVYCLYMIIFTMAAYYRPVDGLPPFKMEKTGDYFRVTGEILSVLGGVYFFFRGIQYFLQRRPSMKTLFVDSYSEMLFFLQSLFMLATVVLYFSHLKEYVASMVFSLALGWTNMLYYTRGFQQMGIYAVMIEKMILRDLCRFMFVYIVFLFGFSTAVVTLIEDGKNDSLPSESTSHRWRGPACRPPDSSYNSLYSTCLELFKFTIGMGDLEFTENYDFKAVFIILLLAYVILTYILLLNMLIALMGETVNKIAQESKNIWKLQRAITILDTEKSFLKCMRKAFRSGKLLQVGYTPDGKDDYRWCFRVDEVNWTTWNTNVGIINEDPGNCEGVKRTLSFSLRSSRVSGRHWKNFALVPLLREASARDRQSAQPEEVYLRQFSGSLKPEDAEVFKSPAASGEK
#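 TRPV1-expressing cells were cultured overnight at 35.5C and loaded with Fluo-8 calcium dye for 40 to 90 min at room temperature. After a 10 s baseline, compound was added and calcium influx was read kinetically for 3 min (ex 480/em 520 nm).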
# TRPV1 PAM = HTS Assay for Compounds that Act as Potentiators of the Vanilloid Receptor 1 | Transient receptor potential cation channel subfamily V member 1 (Homo sapiens), Q8NER1 | TRPV1-expressing cells, Fluo-8 calcium influx, capsaicin EC20 potentiation | potentiation, % at 8.33 µM | hit rate 0.02% among 320,000 | AID 540277, 2011; in the data active = potentiation above about 80%; inconclusive = between about 30% and that limit; also: 0% is about no effect
#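 Cells expressing TRPV1 were dye-loaded with Fluo-8 and read kinetically: 10 s baseline, 3 min after compound (agonist portion), then 2 min after EC20 capsaicin (allosteric enhancer portion). Calcium-bound dye fluorescence at 480/520 nm.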
# TRPML1 inh = qHTS for Inhibitors of the Human Mucolipin Transient Receptor Potential 1 (TRPML1); Mucolipin-1 (Homo sapiens), Q9GZU1; TRPML1-inducible cells, Ca2+ dye fluorescence, FDSS; hits give low values; inhibition of EC80 agonist-evoked calcium signal; activity change, negative = inhibition, % (concentration not given with the values); hit rate 0.02% among 390,000; in the data active = activity change below about -50%; inconclusive = between about -30% and that limit;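 also: stimulus is agonist 54-4 at its EC80 concentration; % is scaled to controls: 0 for no effect and ±100 for the full control effect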
#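 Tet-induced TRPML1-DL cells loaded with Ca8 no-wash calcium dye were read kinetically on FDSS. Compound addition was followed by EC80 agonist 54-4 (4 uM final); inhibition was read over 110 s.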
# TRPML1 ag = qHTS for Agonists of the Human Mucolipin Transient Receptor Potential 1 (TRPML1); Mucolipin-1 (Homo sapiens), Q9GZU1; TRPML1-expressing cells, Ca2+ dye fluorescence, FDSS; activation, % (test concentration not listed); hit rate 0.12% among 410,000; AID 624414, 2012; in the data active = activation above about 50%; inconclusive = mostly about 30% to 49%; also: 0% is about no effect
#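 Cells: TRPML1-DL, 1X Tet inducer, ~16 h at 37 degrees C/5% CO2. Dye: ABD Ca8 no-wash + quencher, 45-90 min RT. Read: 10 s baseline, compound add, 110 s agonist phase; 54-4 EC80 (4uM final), 110 s antagonist phase.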
# * = called active by the depositor; ? = inconclusive; nt = no result given.
SMILES,TRPV1 agonist,TRPV1 PAM,TRPML1 inh,TRPML1 ag
CC1=CC(C)(C)N(C(=O)CN2C(=O)c3ccccc3C2=O)c2ccc(C)cc21,-0.8,-9.2,-5.4,61.4*
Cc1ccc(S(=O)(=O)Nc2ccccc2N2CCCCC2)cc1,nt,nt,-3.0,76.4*
Cc1ccc(CNC(=O)Cc2ccc(-n3cccc3)cc2)cc1,3.9,-2.8,22.9,0.6
COc1cc(Cl)c(C)cc1NC(=O)Cc1cccs1,16.6,?,1.8,-0.1
Cn1ccc2c(N3CCCCC3)cc3c(c21)C1CCC3C1 (configuration not stated),nt,nt,-24.5,57.0*
CC(C)Cc1nc(N2CCN(C(=O)c3ccco3)CC2)c(C#N)c2c1CCCC2,?,-15.7,-10.8,-0.3
O=C1CSC(=S)N1/N=C/c1cc(Br)c(O)c(Br)c1,?,-11.4,-13.3,58.9*
Cc1ccc(S(=O)(=O)Nc2ccccc2N2CCOCC2)cc1,6.4,-2.9,-8.8,64.5*
O=c1ccc2c(-c3ccccc3)c3ccc(O)cc3oc-2c1,1.6,-3.7,?,139.4*
O=C(Nc1cccnc1)c1ccc(F)cc1,17.6,-15.6,-1.8,-0.5
COc1ccc(/C=N/NC(=O)c2ccc3c(c2)OCO3)c(C(=O)O)c1OC,80.1*,-7.8,-1.6,-0.3
CC(C)(C)OC(=O)N1CCC(c2c(C(=O)N3CCN(c4ncccn4)CC3)cnn2-c2ccc(F)cc2F)CC1,nt,nt,22.6,0.6
Cc1ccc(Nc2nc(C(N)=O)c(NC(=O)c3ccccc3Br)s2)cc1,nt,nt,16.8,1.1
O=C(NCc1ccccc1Cl)C1CCCN(c2ncnc3c2nc2n3CCCCC2)C1 (configuration not stated),80.7*,-9.1,-4.5,1.2
COc1cccc(Cn2c(C)c(CNCc3cccc(C)c3)c(C(=O)O)c2C)c1,nt,nt,4.8,3.3
O=C(Nc1ccc(F)cc1)/C(Cl)=C/c1ccccc1,83.2*,-0.6,27.0,2.0
Cc1cc(C)c(C(=O)N2CCCC(Nc3ccc(C)c(C)c3)C2)o1 (configuration not stated),96.8*,4.8,-8.1,-1.3
Nc1ccc(/C=C/c2ccnc3ccccc23)c(N)c1,nt,nt,nt,6.1
CCOc1ccc(-c2oc3cc(Cl)ccc3c(=O)c2O)cc1OC,nt,nt,5.9,23.0
CCCNC(=O)Cn1c(=O)/c(=C\c2ccc(-c3ccc([N+](=O)[O-])cc3)o2)s/c1=C\C(=O)C(C)(C)C,?,18.0,-12.7,127.1*
CCCCNc1c2c3c(cccc3n(C)c1=O)C(=O)c1ccccc1-2,?,2.4,-15.0,88.8*
CCOC(=O)c1cn(Cc2ccccc2)c(C(=O)OC(C)(C)C)c1O,nt,nt,-5.5,60.5*
CCc1c(C)sc2c1CCN(C(=O)Nc1cc(C)ccc1OC)C2c1ccc(F)cc1 (configuration not stated),nt,nt,5.6,2.7
Nc1cccc(N2C(=O)c3cccc4c(N)ccc(c34)C2=O)c1,26.4,-6.5,-22.8,55.4*
CCCN1C(=O)c2ccccc2NC1c1ccc(OC)c(COc2cccc(C)c2C)c1 (configuration not stated),nt,nt,nt,-0.5
SMILES,TRPV1 agonist,TRPV1 PAM,TRPML1 inh,TRPML1 ag
O=C(/C=C/c1ccccc1)Nc1cccnc1Cl,84.2*,-30.4,-11.9,-1.4
Cn1ccc2c(N3CCCC3)cc3c(c21)C1CCC3C1 (configuration not stated),nt,nt,-0.2,-0.4
CCC(C)NC(=O)C1=CCN(S(=O)(=O)c2ccc(C)cc2)CC1 (configuration not stated),-2.8,4.4,-53.9*,0.5
O=C(O)c1sc2cccc(Cl)c2c1Cl,82.9*,-7.9,1.4,0.4
Cc1ccc(-n2ncc(C(=O)N3CCN(c4ccccn4)CC3)c2C2CCN(C(=O)OC(C)(C)C)CC2)cc1C,nt,nt,-3.7,0.5
Cc1cccc(N2C(=O)c3cccc4c(N)ccc(c34)C2=O)c1,148.4*,14.5,-9.9,104.0*
Cc1ccc(NC(=O)CN(C)C(=O)c2cc3c(s2)CCCCC3)cc1,20.1,-17.2,-29.4,1.1
CC(C)(C)c1ccc(OCc2ccc(C(=O)NN)o2)cc1,123.4*,1.2,20.3,1.9
CN(C)c1ccc(/C=C/N2C=CCc3c2ccc2ccccc32)cc1,nt,nt,nt,0.9
CCN(CC)S(=O)(=O)c1cc(NC(=O)c2ccc(Br)s2)ccc1C,83.2*,-12.0,17.4,0.2
CC(C)(C)c1ccc(OCCNC(=O)Cc2ccc(F)cc2)cc1,90.6*,8.6,-12.6,-0.3
CC(C)(C)C(=O)Nc1ccc2c(c1)C(=O)C(=O)c1ccccc1-2,nt,nt,nt,1.8
CCOc1ccccc1CNC(=O)C1CCCN(c2ncnc3c2nc2n3CCCCC2)C1 (configuration not stated),22.5,-10.3,1.5,1.3
CCOc1ccc(OCC)c(NS(=O)(=O)c2ccc3c(c2)CCCN3C(C)=O)c1,nt,nt,1.2,-0.2
Cc1ccc(C)c(N2CCN(C(=O)c3c(C)oc4nc(C)nc(N5CCOCC5)c34)CC2)c1,nt,nt,-10.4,1.3
O=[N+]([O-])c1ccc(O/N=[N+](\[O-])N2CCCCC2)c([N+](=O)[O-])c1,nt,nt,34.2,1.2
C/C(=C\C=C(C#N)C#N)c1cc(C#N)c(N)o1,10.5,2.2,3.1,54.2*
CC(C)n1ncc2c(C(=O)Nc3ccc(S(C)(=O)=O)cc3)cc(C3CC3)nc21,?,-10.4,2.8,1.9
O=C(Nc1ccc(F)cc1)c1oc2ccccc2c1NC(=O)C1CC1,81.5*,-10.8,9.3,2.1
CCN1C(=O)c2cccc3c(Cl)ccc(c23)C1=O,2.5,-2.6,-7.3,-1.3
Nc1ccc(-c2c3ccc(=O)cc-3oc3cc(O)ccc23)cc1C(=O)O,93.3*,-21.3,-10.5,65.2*
CSc1nnc2c3c4c(sc3nc(-n3nc(C)cc3C)n12)COC(C)(C)C4,80.4*,5.2,9.7,-0.4
CC(=O)Nc1sc(/C(C#N)=C\c2cccc(Cl)c2)nc1-c1ccc(C)cc1,?,14.2,-22.5,76.8*
CCc1ccc(NC(=O)N(Cc2ccc(C)cc2)Cc2cccn2-c2nnc(N3CCCC3=O)s2)cc1,nt,nt,36.7,0.5
COc1ccc(NC(=O)c2ccc(Br)c(S(=O)(=O)N3CCOCC3)c2)cc1,98.3*,-26.6,-5.9,-1.4
Cn1c(=O)c(NCCO)c2c3c(cccc31)C(=O)c1ccccc1-2,nt,nt,-4.2,92.7*
COc1ccc(-n2nc(C(=O)NCC(=O)NCCCN3CCCCCC3)c3ccccc3c2=O)cc1Cl,-2.1,81.0*,-9.7,0.0
CCCOc1ccc(OCCOCCNCc2ccccc2)cc1,0.6,10.5,3.6,0.2
COc1ccc(CC(=O)Nc2cccc3ncccc23)cc1OC,5.4,-6.2,16.9,0.3
Cc1ccc(S(=O)(=O)Nc2ccccc2NS(=O)(=O)c2ccc(C)cc2)cc1,nt,nt,nt,-1.3

# Compound activity: PubChem, National Center for Advancing Translational Sciences (NCATS)
